# Source: PubChem BioAssay
# MARV entry inh = inhibitors of Marburg virus binding or cell entry; Marburg virus pseudotyped entry inhibition, cell reporter; Potency, µM (titrated, usually from 37.8 µM), most hits filed as inhibitors; actives 1.8% (n = 300,000); calls by dose curve; tested in HEK293 cells
# FMDV inh = blocks foot and mouth disease virus. FMDV antiviral cell-based qHTS. Potency, µM (highest dose often 57.9 µM), actives largely listed as inhibitors. actives 1.2% (n = 410,000). AID 1159524; calls by dose curve; tested in HEK293T cells; also: read-out not given here; nearly all actives have a fitted effect of over 45% in size
# Sm TGR block = inhibitors of Schistosoma mansoni thioredoxin glutathione reductase | Q962Y6 | purified TGR, DTNB reduction, TNB absorbance 405 nm | Potency, µM (highest dose often 114 µM), hits mostly inhibitors | actives 3% (n = 360,000) | AID 485364; active = well fitted inhibition curve with a large enough effect; inconclusive = small, poorly fitted or top-dose-only effect; inactive = no such curve, though single readings can be large or run the other way; also: nearly all actives have a fitted effect of over 60% in size
#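 TGR 20 nM + NADPH 100 uM (dispensed conc.), cpd preinc 15 min RT; start with NADPH (500 uM addition) then DTNB (15 mM addition). Kinetic TNB absorbance, 405 nm filter. Four-parameter Hill fit across titration.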
# VACV Venus inh = vaccinia inhibition (Venus reporter); Vaccinia virus Venus reporter expression, fluorescence; Potency, µM (titrated, usually from 36.5 µM), actives largely listed as inhibitors; actives 0.46% (n = 330,000); calls by dose curve; tested in A549 cells; also: nearly all actives have a fitted effect of over 30% in size
# Vaccinia mCherry = vaccinia inhibition (mCherry reporter). Vaccinia virus mCherry reporter infection, fluorescence. Potency, µM (top dose mostly 36.5 µM), most hits filed as inhibitors. actives 0.63% (n = 310,000). AID 720579; calls by dose curve; tested in A549 cells; also: nearly all actives have a fitted effect of over 35% in size
# LASV entry inh = inhibitors of Lassa virus binding or cell entry. Lassa virus pseudotype entry inhibition, cell reporter. Potency, µM (titrated, usually from 37.9 µM), hits mostly inhibitors. actives 1.2% (n = 300,000); calls by dose curve; tested in HEK293 cells; also: nearly all actives have a fitted effect of over 50% in size
# Hits are given with their value; – = inactive; ? = inconclusive; · = no result shown; ! = not confirmed by another sample; [ ] = another dose, or the depositor's remark. Hits are enriched below; roughly 5.4% of the tested compounds scored in any of these assays.
SMILES,MARV entry inh,FMDV inh,Sm TGR block,VACV Venus inh,Vaccinia mCherry,LASV entry inh
COc1ccccc1Cn1c(C2CC(=O)N(c3ccccc3OC)C2)nc2ccccc21 (stereo not drawn),–,?,–,–,–,–
Cn1cnc([N+](=O)[O-])c1Nc1cccc(O)c1,–,–,–,–,–,–
COc1ccc(OC)c2sc(N3CCN(C(=O)c4ccc5c(c4)CCCC5)CC3)nc12,·,–,–,–,–,–
O=c1c2ccc(Cl)cc2nc(-c2cccc(C(F)(F)F)c2)n1O,?,?,–,?,?,2.5µM
O=C(Nc1ccc2ccccc2c1)c1ccccc1O,2.51µM,–,–,?,?,?
O=c1c(C(c2ccccc2)c2c(O)nc3n(c2=O)CCS3)c(O)nc2n1CCS2,–,–,1.78µM,·,·,–
CCOC(=O)C1CCCN(C(=O)CCCn2nnnc2CN2CCOCC2)C1 (stereo not drawn),·,–,40µM,·,·,·
O=C(CCl)N(Cc1cc(=O)[nH]c2ccccc12)c1ccccc1,–,14µM,3.5µM,?,?,·
NS(=O)(=O)c1ccc(NC(=O)/C=C/c2ccco2)cc1,·,–,6.3µM,·,·,·
CC1=NC(=O)C(N=Nc2ccccc2)N1c1ccccc1 (stereo not drawn),–,–,–,–,·,?
O=C(CSc1nc2c(oc3ccccc32)c(=O)n1-c1ccccc1)Nc1ccccc1F,–,–,–,–,–,·
CN(C)C(=O)CCC(=O)NCC1Cc2cccc(-c3ccccc3C(F)(F)F)c2O1 (stereo not drawn),·,–,·,–,–,·
CCOc1cc(CNCCc2c[nH]c3ccccc23)cc(Cl)c1OCC,?,–,–,11µM,?,–
Cc1ccc2nc(NC(=O)CSCC(=O)OCC(=O)c3ccc(Br)cc3)sc2c1,3.16µM,7.94µM,–,–,–,7.94µM
COc1cccc(NC(=O)CCc2nnc3n(Cc4ccccc4Cl)c(=O)c4ccccc4n23)c1,–,–,–,–,–,·
COc1ccc(CN2C(=O)NC(=O)/C(=C\c3ccco3)C2=O)cc1,–,–,?,–,–,–
Cc1ncoc1C(=O)NCc1nc(-c2cccc(NC(=O)c3ccccn3)c2)oc1C,·,–,·,–,–,·
Cc1noc(-c2ccc(-c3noc(-c4ccccc4)n3)cc2)n1,·,–,–,–,–,–
COc1cc(NC(=S)NC2CC(C)(C)NC(C)(C)C2)cc(OC)c1,–,–,–,–,–,?
Oc1ccc2ccccc2c1CNc1ccccc1,–,–,·,–,?,?
O=C(Nc1cccc(F)c1)N1CC[C@@]2(CCCN(C(=O)c3cc(C(F)(F)F)cc(C(F)(F)F)c3)C2)C1,·,–,·,·,·,·
CC(=O)N1CCCc2cc(S(=O)(=O)N3CCCC(C(=O)N4CCN(c5ccccc5)CC4)C3)ccc21 (stereo not drawn),·,18µM,–,?,?,–
COC(=O)CN1C(=O)CSc2ccc(S(=O)(=O)N3CCOCC3)cc21,·,–,–,–,–,–
O=C(C1CCC(CNS(=O)(=O)c2cccs2)CC1)N1CCN(c2ccc(F)cc2)CC1 (stereo not drawn),3.2µM,?,–,–,?,?
O=S(=O)(c1ccc(Cl)cc1)c1nc(-c2cccs2)oc1SCc1ccccc1F,–,–,–,–,–,–
SMILES,MARV entry inh,FMDV inh,Sm TGR block,VACV Venus inh,Vaccinia mCherry,LASV entry inh
Cc1c(C(=O)N2CCOc3ccccc3C2)sc2ncnc(NCCCN3CCOCC3)c12,·,–,·,–,–,·
CCOc1ccc(C(=O)NCCCCNC(=O)c2ccc(OCC)cc2)cc1,–,–,–,–,–,–
C(=C\c1nc(N2CCCCCC2)c2ccccc2n1)/c1ccccc1,11µM,40µM,–,?,?,–
COCCOC(=O)c1[nH]c2c(c1C)C(=O)CC(c1cc(OC)c(OC)c(OC)c1)C2 (stereo not drawn),10µM,?,–,–,–,?
Cc1nc([N+](=O)[O-])c(Br)n1CC(=O)c1ccc(Br)cc1,?,13µM,11µM,·,·,–
NC(=O)c1nsc(C(=O)N(c2ccc(F)cc2)C(C(=O)NCC2CCCO2)c2c[nH]c3ccccc23)c1N (stereo not drawn),?,–,25.1µM,–,–,·
COC(=O)C1CCN(Cc2ccc3c(c2)CN(C(=O)C(C)N2CCOCC2)CCO3)CC1 (stereo not drawn),·,–,·,–,–,·
C#CCSC1=C(C#N)[C@@H](c2cccs2)C(C(=O)OCC)=C(C)N1,–,·,·,·,·,·
CN1c2ccccc2[C@@]2(O)C(=O)[C@@]1(C)[C@H]1Cc3ccccc3[C@H]12,–,·,·,·,·,·
CCCCNC(=S)N=Nc1c(O)n(Cc2ccccc2)c2ccccc12,–,–,–,–,–,–
O=C(CSc1ccc(-c2ccco2)nn1)NCc1ccc(F)cc1,–,–,35.5µM,–,–,–
CC(=O)Nc1nnc(SCC(=O)c2ccc3c(c2)Cc2ccccc2-3)s1,?,–,–,–,–,?
CC(=O)Cc1nsc(NC(=O)c2ccco2)n1,–,–,45µM,–,–,–
CCC1(C2CCN(Cc3cc4ccccc4o3)CC2)NC(=O)N(CC2COc3ccccc3O2)C1=O (stereo not drawn),·,–,·,–,?,·
COc1cc(Nc2nc(SCc3cccc(Cl)c3)nc3ccccc23)cc(OC)c1,·,–,–,–,–,–
Cc1ccc(C(=O)N/N=C\c2cc3c(cc2Br)OCO3)s1,?,–,–,?,–,11µM
Cn1c(C(=O)N2CCN(c3ccc(Cl)cc3)CC2)cc2c(=O)[nH]c3ccccc3c21,?,–,–,?,–,–
CCN(CC)/N=N/C1=C2C(C)=CC(C)=NC2N=N1 (stereo not drawn),–,·,·,·,·,·
CCCCC(=O)NC(c1ccc(OC)cc1)c1ccc2cccnc2c1O (stereo not drawn),·,–,·,?,10µM,·
CC(C)c1ccc(N=c2c([N+](=O)[O-])nn(-c3ccc4c(c3)OCCO4)n2O)cc1,–,·,12.6µM,–,?,–
NC(=O)c1ncn([C@@H]2O[C@H](CO)[C@@H](O)[C@H]2O)n1,?,–,–,–,–,23.1µM!
COc1ccc(CCNC(=O)CCc2c(C)nc3c(c(C)nn3-c3ccccc3)c2C)c(OC)c1,–,–,–,–,–,–
CC(C)CC(C(=O)Nc1oc(-c2ccco2)c(-c2ccco2)c1C#N)N1C(=O)c2ccccc2C1=O (stereo not drawn),–,–,56.2µM,–,–,–
O=C(NC1CCCCC1)c1ccc(S(=O)(=O)NCc2cccnc2)cc1,–,–,–,–,–,?
Cc1cccc(C)c1OCc1cc(C(=O)N(Cc2c(C)nn(C)c2C)C2CC2)no1,·,20µM,–,–[7.34 µM],–[7.34 µM],·
CCn1c(=O)n(CC)c2cc(N3CCCCC3)c(NC(=O)Nc3ccccc3Cl)cc21,·,–,–,–,–,?
COc1ccc2c(c1)CC1(CN2C)C(=O)NC(=O)N(CCc2ccccc2)C1=O (stereo not drawn),–,–,40µM,·,·,–
CCN(CC)c1ccc2cc(C(C)=O)c(=O)oc2c1,–,–,–,–,?,?
O=C(Nc1sc2c(c1C(=O)NCC1CCCO1)CCC2)c1cc(=O)c2cc(Cl)ccc2o1 (stereo not drawn),–,–,–,–,–,–
COC(=O)c1cnc(Oc2ccc(NC(=O)NC(=O)c3c(OC)cccc3OC)cc2)cc1C(F)(F)F,1.6µM,–,–,?,?,?
